Measurements published in the supplement of paper PMC12282887.
± gives the standard deviation of the averaged measurements.

Key:
Test in all cases: promoter activity interaction Z-score (Lux/OD deviation from empty-vector control); higher = stronger promoter induction by the compound
[1] = system: E. coli BW25113 acrABp lux reporter
In short: (§1)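 OD600 and luminescence of E. coli BW25113 reporter cultures (40 µl LB Lennox, 384-well plates, 37°C) were measured every 30 min for 12 h. Integration ran over 0–8 h for wild type or 1–9 h for deletion strains, and wells with growth below 10% of the median were dropped. The score is the Z-transformed residual of growth-normalised luminescence fitted against a control.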

[2] = system: E. coli BW25113 marRABp lux reporter
In short: as §1

[3] = system: E. coli BW25113 micFp lux reporter
In short: as §1

[4] = system: E. coli BW25113 ompFp lux reporter
In short: as §1

[5] = system: E. coli BW25113 robp lux reporter
In short: as §1

[6] = system: E. coli BW25113 soxSp lux reporter
In short: as §1

[7] = system: E. coli BW25113 tolCp lux reporter
In short: as §1

[8] = 20.7 µg/ml, genetic background: wild type
[9] = 20.7 µg/ml, genetic background: ΔmarA
[10] = 20.7 µg/ml, genetic background: Δrob
[11] = 20.7 µg/ml, genetic background: ΔsoxS
[12] = 41.4 µg/ml, genetic background: wild type
[13] = 41.4 µg/ml, genetic background: ΔmarA
[14] = 41.4 µg/ml, genetic background: Δrob
[15] = 41.4 µg/ml, genetic background: ΔsoxS
[16] = 82.8 µg/ml, genetic background: wild type
[17] = 82.8 µg/ml, genetic background: ΔmarA
[18] = 82.8 µg/ml, genetic background: Δrob
[19] = 82.8 µg/ml, genetic background: ΔsoxS
[20] = 165.6 µg/ml, genetic background: wild type
[21] = 165.6 µg/ml, genetic background: ΔmarA
[22] = 165.6 µg/ml, genetic background: Δrob
[23] = 165.6 µg/ml, genetic background: ΔsoxS

## CN(C)C(=N)NC(=N)N [Metformin]
[1]; [8]
  promoter activity interaction Z-score: -0.326 ± 0.14
[1]; [9]
  promoter activity interaction Z-score: 0.815 ± 0.45
[1]; [10]
  promoter activity interaction Z-score: -0.31 ± 0.23
[1]; [11]
  promoter activity interaction Z-score: -0.0221 ± 0.28
[1]; [12]
  promoter activity interaction Z-score: -0.0908 ± 0.043
[1]; [13]
  promoter activity interaction Z-score: 0.174 ± 0.41
[1]; [14]
  promoter activity interaction Z-score: 0.377 ± 0.017
[1]; [15]
  promoter activity interaction Z-score: -0.0209 ± 0.61
[1]; [16]
  promoter activity interaction Z-score: -0.145 ± 0.14
[1]; [17]
  promoter activity interaction Z-score: 0.000785 ± 1.4
[1]; [18]
  promoter activity interaction Z-score: 0.271 ± 0.043
[1]; [19]
  promoter activity interaction Z-score: -0.155 ± 0.2
[1]; [20]
  promoter activity interaction Z-score: -0.249 ± 0.13
[1]; [21]
  promoter activity interaction Z-score: 0.575 ± 0.81
[1]; [22]
  promoter activity interaction Z-score: 0.41 ± 0.17
[1]; [23]
  promoter activity interaction Z-score: 0.11 ± 0.051
[2]; [8]
  promoter activity interaction Z-score: -0.244 ± 0.08
[2]; [9]
  promoter activity interaction Z-score: 0.0455 ± 0.11
[2]; [10]
  promoter activity interaction Z-score: -0.139 ± 0.14
[2]; [11]
  promoter activity interaction Z-score: -0.145 ± 0.0015
[2]; [12]
  promoter activity interaction Z-score: -0.1 ± 0.072
[2]; [13]
  promoter activity interaction Z-score: -0.132 ± 0.1
[2]; [14]
  promoter activity interaction Z-score: -0.0299 ± 0.073
[2]; [15]
  promoter activity interaction Z-score: -0.0239 ± 0.17
[2]; [16]
  promoter activity interaction Z-score: -0.104 ± 0.063
[2]; [17]
  promoter activity interaction Z-score: -0.195 ± 0.23
[2]; [18]
  promoter activity interaction Z-score: -0.113 ± 0.043
[2]; [19]
  promoter activity interaction Z-score: -0.0656 ± 0.052
[2]; [20]
  promoter activity interaction Z-score: -0.551 ± 0.065
[2]; [21]
  promoter activity interaction Z-score: -0.242 ± 0.025
[2]; [22]
  promoter activity interaction Z-score: -0.0241 ± 0.2
[2]; [23]
  promoter activity interaction Z-score: 0.145 ± 0.22
[3]; [8]
  promoter activity interaction Z-score: -0.368 ± 0.019
[3]; [9]
  promoter activity interaction Z-score: -0.0629 ± 0.04
[3]; [10]
  promoter activity interaction Z-score: -0.153 ± 0.082
[3]; [11]
  promoter activity interaction Z-score: -0.139 ± 0.14
[3]; [12]
  promoter activity interaction Z-score: -0.177 ± 0.23
[3]; [13]
  promoter activity interaction Z-score: -0.102 ± 0.12
[3]; [14]
  promoter activity interaction Z-score: -0.0244 ± 0.0094
[3]; [15]
  promoter activity interaction Z-score: -0.233 ± 0.015
[3]; [16]
  promoter activity interaction Z-score: -0.161 ± 0.16
[3]; [17]
  promoter activity interaction Z-score: -0.0653 ± 0.072
[3]; [18]
  promoter activity interaction Z-score: -0.0658 ± 0.068
[3]; [19]
  promoter activity interaction Z-score: -0.0678 ± 0.068
[3]; [20]
  promoter activity interaction Z-score: -0.544 ± 0.37
[3]; [21]
  promoter activity interaction Z-score: -0.151 ± 0.025
[3]; [22]
  promoter activity interaction Z-score: -0.0629 ± 0.08
[3]; [23]
  promoter activity interaction Z-score: -0.000873 ± 0.19
[4]; [8]
  promoter activity interaction Z-score: -0.191 ± 0.037
[4]; [9]
  promoter activity interaction Z-score: 0.332 ± 0.047
[4]; [10]
  promoter activity interaction Z-score: -0.324 ± 0.2
[4]; [11]
  promoter activity interaction Z-score: -0.0538 ± 0.13
[4]; [12]
  promoter activity interaction Z-score: -0.037 ± 0.014
[4]; [13]
  promoter activity interaction Z-score: -0.125 ± 0.2
[4]; [14]
  promoter activity interaction Z-score: 0.267 ± 0.2
[4]; [15]
  promoter activity interaction Z-score: 0.0362 ± 0.37
[4]; [16]
  promoter activity interaction Z-score: 0.036 ± 0.056
[4]; [17]
  promoter activity interaction Z-score: 0.0389 ± 0.14
[4]; [18]
  promoter activity interaction Z-score: 0.322 ± 0.37
[4]; [19]
  promoter activity interaction Z-score: 0.0576 ± 0.088
[4]; [20]
  promoter activity interaction Z-score: -0.153 ± 0.11
[4]; [21]
  promoter activity interaction Z-score: 0.766 ± 0.041
[4]; [22]
  promoter activity interaction Z-score: 0.44 ± 0.62
[4]; [23]
  promoter activity interaction Z-score: 0.813 ± 0.41
[5]; [8]
  promoter activity interaction Z-score: 0.282 ± 0.18
[5]; [9]
  promoter activity interaction Z-score: 0.497 ± 0.0053
[5]; [10]
  promoter activity interaction Z-score: -0.187 ± 0.91
[5]; [11]
  promoter activity interaction Z-score: 0.397 ± 1.1
[5]; [12]
  promoter activity interaction Z-score: -0.109 ± 0.24
[5]; [13]
  promoter activity interaction Z-score: 0.171 ± 0.31
[5]; [14]
  promoter activity interaction Z-score: 0.416 ± 0.36
[5]; [15]
  promoter activity interaction Z-score: 0.638 ± 1.1
[5]; [16]
  promoter activity interaction Z-score: 0.336 ± 0.065
[5]; [17]
  promoter activity interaction Z-score: 0.0784 ± 0.21
[5]; [18]
  promoter activity interaction Z-score: 0.39 ± 0.41
[5]; [19]
  promoter activity interaction Z-score: 0.405 ± 0.19
[5]; [20]
  promoter activity interaction Z-score: -0.305 ± 0.39
[5]; [21]
  promoter activity interaction Z-score: 0.28 ± 0.035
[5]; [22]
  promoter activity interaction Z-score: 0.519 ± 0.11
[5]; [23]
  promoter activity interaction Z-score: 0.649 ± 0.18
[6]; [8]
  promoter activity interaction Z-score: -0.232 ± 0.14
[6]; [9]
  promoter activity interaction Z-score: 0.132 ± 0.02
[6]; [10]
  promoter activity interaction Z-score: -0.07 ± 0.0035
[6]; [11]
  promoter activity interaction Z-score: 0.26 ± 0.056
[6]; [12]
  promoter activity interaction Z-score: -0.046 ± 0.095
[6]; [13]
  promoter activity interaction Z-score: 0.0673 ± 0.055
[6]; [14]
  promoter activity interaction Z-score: 0.0305 ± 0.041
[6]; [15]
  promoter activity interaction Z-score: 0.0287 ± 0.19
[6]; [16]
  promoter activity interaction Z-score: 0.0138 ± 0.19
[6]; [17]
  promoter activity interaction Z-score: -0.0135 ± 0.017
[6]; [18]
  promoter activity interaction Z-score: 0.0262 ± 0.22
[6]; [19]
  promoter activity interaction Z-score: -0.0818 ± 0.083
[6]; [20]
  promoter activity interaction Z-score: -0.199 ± 0.039
[6]; [21]
  promoter activity interaction Z-score: -0.0313 ± 0.093
[6]; [22]
  promoter activity interaction Z-score: -0.191 ± 0.24
[6]; [23]
  promoter activity interaction Z-score: 0.0168 ± 0.089
[7]; [8]
  promoter activity interaction Z-score: -0.594 ± 0.2
[7]; [9]
  promoter activity interaction Z-score: 1.15 ± 1.7
[7]; [10]
  promoter activity interaction Z-score: -0.505 ± 0.25
[7]; [11]
  promoter activity interaction Z-score: -0.306 ± 0.74
[7]; [12]
  promoter activity interaction Z-score: -0.0152 ± 1.1
[7]; [13]
  promoter activity interaction Z-score: -0.186 ± 1
[7]; [14]
  promoter activity interaction Z-score: 0.0225 ± 0.69
[7]; [15]
  promoter activity interaction Z-score: -0.32 ± 0.57
[7]; [16]
  promoter activity interaction Z-score: 0.0793 ± 0.27
[7]; [17]
  promoter activity interaction Z-score: 0.276 ± 0.67
[7]; [18]
  promoter activity interaction Z-score: -0.546 ± 0.36
[7]; [19]
  promoter activity interaction Z-score: 0.0771 ± 1.1
[7]; [20]
  promoter activity interaction Z-score: -0.144 ± 0.74
[7]; [21]
  promoter activity interaction Z-score: 0.284 ± 1.1
[7]; [22]
  promoter activity interaction Z-score: -0.698 ± 0.026
[7]; [23]
  promoter activity interaction Z-score: 0.3 ± 0.58
